Results: the OligoGym collection

The sequences below were run against KDR (assay: pooled miR-30 sensor sort-seq; sequence = guide strand). Conditions: shRNA.
Also: reference of the scale not given here.

Sequence	sensor-assay potency score (higher = more potent)
TAGACTGGTAACTTTCATCATT	-0.75
TAATAGACTGGTAACTTTCATC	-0.621
TAATTTGGTTCTGTCTTCCAAA	-0.462
ATTTTGACTGCTACTGTCCTGC	0.0399
TTGCACTCCAATCTCTATCAGC	-0.492
TGTCTTTTCTTGGTCTTCCTGT	0.316
TAGCTGATCATGTAGCTGGGAA	-0.114
TTGACTGCTACTGTCCTGCAAG	-0.615
TTGCTGTCTTGTCAATTCCAAA	-1.68
TTCTTCTTGGTCATCAGCCCAC	-0.727
TTCTTCTACATCACTGAGGGAC	-0.165
TTTTGCTTCACAGAAGACCATG	-1.02

The sequences below were run against KHDRBS3 in the same assay as above. Conditions: shRNA.

Sequence	sensor-assay potency score (higher = more potent)
TTCTTCTTGTAAACGCTTCAGA	-0.501
TGGTACTACAACTCCAACTGGC	-0.54
TTGTGTCTTGAGTTAGTCCACT	-0.733
TACTACAACTCCAACTGGCCGG	-0.46
TTGAGTTAGTCCACTCTTCTTG	0.078
TAACACTTTCTGTCCCAGCTTC	0.341
TTGAGATGGAAGTACTTCGCTT	-0.344
TTCTATTTCTTGGTTCACCAGG	-0.397
TAAGTCTCTTGTGTCGGGGGTG	-0.204
TTGCTGTCCTCGCTGAAGGTGC	-1.17
TTGAACAGTATACAGGACTGGT	-0.303
